# Test results reported in PubChem BioAssay AID1159580 (chemical genetic matrix, 2015).
# Screen size: about 5,500 compounds; about 2,000 (36%) were called active. Inconclusive results (about 18%) are left out. The list shows a part of the results. Unmarked numbers belong to inactive results. No stated cut-off is given here; in the data, active means normalized growth mostly below about 0.91 (no sharp cut-off); inconclusive means no clear call, values can overlap the other calls; inactive means mostly above about 0.92.
# Assay: chemical genetic growth profiling, strain panel (AID 1159580);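 further: tested at 20 µM; growth read once vehicle control cultures reached saturation at 30 °C; 1 = growth at the plate median or of vehicle wells; lower values mean less growth of the strain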
# Settings: growth OD
# [1] = S. cerevisiae deletion strains, locus YAL013W, strain DEP1, active compounds read low
# [2] = S. cerevisiae deletion strains, locus YBR229C, strain ROT2, active compounds read low
# [3] = S. cerevisiae deletion strains, locus YDL101C, strain DUN1, active compounds read low
# [4] = S. cerevisiae deletion strains, locus YDL134C, strain PPH21, active compounds read low
# [5] = S. cerevisiae deletion strains, locus YDR150W, strain NUM1, active compounds read low
# [6] = S. cerevisiae deletion strains, locus YEL061C, strain CIN8, active compounds read low
# [7] = S. cerevisiae deletion strains, locus YGR078C, strain PAC10, active compounds read low
# [8] = S. cerevisiae deletion strains, locus YHR030C, strain SLT2, active compounds read low
# [9] = S. cerevisiae deletion strains, locus YHR087W, strain rtc3, active compounds read low
# [10] = S. cerevisiae deletion strains, locus YJR043C, strain POL32, active compounds read low
# [11] = S. cerevisiae deletion strains, locus YJR075W, strain HOC1, active compounds read low
# [12] = S. cerevisiae deletion strains, locus YLR039C, strain RIC1, active compounds read low
# [13] = S. cerevisiae deletion strains, locus YLR058C, strain SHM2 (second series), active compounds read low
# [14] = S. cerevisiae deletion strains, locus YLR085C, strain ARP6, active compounds read low
# [15] = S. cerevisiae deletion strains, locus YLR262C, strain YPT6, active compounds read low
# [16] = S. cerevisiae deletion strains, locus YML094W, strain GIM5, active compounds read low
# [17] = S. cerevisiae deletion strains, locus YMR219W, strain ESC1, active compounds read low
# [18] = S. cerevisiae deletion strains, locus YMR263W, strain SAP30, active compounds read low
# [19] = S. cerevisiae deletion strains, locus YNL153C, strain GIM3, active compounds read low
# [20] = S. cerevisiae deletion strains, locus YNL298W, strain CLA4 (second series), active compounds read low
# [21] = S. cerevisiae deletion strains, locus YNL322C, strain KRE1, active compounds read low
# [22] = S. cerevisiae deletion strains, locus YNR030W, strain Alg12, active compounds read low
# [23] = S. cerevisiae deletion strains, locus YOL006C, strain TOP1, active compounds read low
# [24] = S. cerevisiae deletion strains, locus YPL055C, strain LGE1, active compounds read low
# [25] = S. cerevisiae deletion strains, locus YPL241C, strain CIN2, active compounds read low
# [26] = S. cerevisiae deletion strains, locus YPR135W, strain CTF4, active compounds read low
smiles,measurement,setting,value
COC(=O)Cc1nc(NC(=O)c2ccccc2)sc1C,normalized growth,[1],1.02
same,normalized growth,[2],1
same,normalized growth,[3],0.972
same,normalized growth,[4],1.01
same,normalized growth,[5],0.994
same,normalized growth,[6],1.02
same,normalized growth,[7],0.999
same,normalized growth,[8],0.977
same,normalized growth,[9],0.98
same,normalized growth,[10],1.01
same,normalized growth,[11],1
same,normalized growth,[12],1.02
same,normalized growth,[13],1
same,normalized growth,[14],0.889
same,normalized growth,[15],1.12
same,normalized growth,[16],0.948
same,normalized growth,[17],0.994
same,normalized growth,[18],1
same,normalized growth,[19],1
same,normalized growth,[20],1.02
same,normalized growth,[21],1.01
same,normalized growth,[22],0.983
same,normalized growth,[23],0.976
same,normalized growth,[24],0.927
same,normalized growth,[25],0.944
same,normalized growth,[26],1
Cc1ccc(C(=O)Nc2ccc3ccccc3n2)cc1,normalized growth,"S. cerevisiae deletion strains, locus YAR019C, strain CDC15, active compounds read low",0.956
same,normalized growth,"S. cerevisiae deletion strains, locus YBL105C, strain PKC1, active compounds read low",0.954
same,normalized growth,"S. cerevisiae deletion strains, locus YBR135W, strain CKS1, active compounds read low",0.958
same,normalized growth,"S. cerevisiae deletion strains, locus YBR136W, strain MEC1, active compounds read low",0.965
same,normalized growth,"S. cerevisiae deletion strains, locus YBR160W, strain CDC28, active compounds read low",0.95
same,normalized growth,"S. cerevisiae deletion strains, locus YDL017W, strain CDC7, active compounds read low",0.964
same,normalized growth,"S. cerevisiae deletion strains, locus YDL028C, strain MPS1, active compounds read low",0.964
same,normalized growth,[3],0.96
same,normalized growth,"S. cerevisiae deletion strains, locus YDL108W, strain KIN28, active compounds read low",0.963
same,normalized growth,"S. cerevisiae deletion strains, locus YDL132W, strain cdc53, active compounds read low",0.96
same,normalized growth,"S. cerevisiae deletion strains, locus YDL214C, strain PRR2, active compounds read low",0.92
same,normalized growth,"S. cerevisiae deletion strains, locus YDR052C, strain DBF4, active compounds read low",0.976
same,normalized growth,"S. cerevisiae deletion strains, locus YDR054C, strain cdc34, active compounds read low",0.94
same,normalized growth,"S. cerevisiae deletion strains, locus YDR226W, strain ADK1, active compounds read low",0.956
same,normalized growth,"S. cerevisiae deletion strains, locus YDR477W, strain SNF1, active compounds read low",0.937
same,normalized growth,"S. cerevisiae deletion strains, locus YER123W, strain YCK3, active compounds read low",0.906
same,normalized growth,"S. cerevisiae deletion strains, locus YER133W, strain GLC7, active compounds read low",0.929
same,normalized growth,"S. cerevisiae deletion strains, locus YFL009W, strain cdc4, active compounds read low",0.954
same,normalized growth,"S. cerevisiae deletion strains, locus YFL029C, strain CAK1, active compounds read low",0.956
same,normalized growth,"S. cerevisiae deletion strains, locus YFR003C, strain YPI1, active compounds read low",0.961
same,normalized growth,"S. cerevisiae deletion strains, locus YFR019W, strain FAB1, active compounds read low",0.983
same,normalized growth,"S. cerevisiae deletion strains, locus YFR028C, strain CDC14, active compounds read low",0.944
same,normalized growth,"S. cerevisiae deletion strains, locus YGR040W, strain KSS1, active compounds read low",0.925
same,normalized growth,"S. cerevisiae deletion strains, locus YGR052W, strain FMP48, active compounds read low",0.99
same,normalized growth,"S. cerevisiae deletion strains, locus YGR092W, strain DBF2, active compounds read low",0.892
same,normalized growth,[8],0.938
same,normalized growth,"S. cerevisiae deletion strains, locus YHR079C, strain IRE1, active compounds read low",0.933
same,normalized growth,"S. cerevisiae deletion strains, locus YHR082C, strain KSP1, active compounds read low",0.994
same,normalized growth,"S. cerevisiae deletion strains, locus YHR205W, strain SCH9, active compounds read low",0.954
same,normalized growth,"S. cerevisiae deletion strains, locus YIL147C, strain SLN1, active compounds read low",0.963
same,normalized growth,"S. cerevisiae deletion strains, locus YJL095W, strain BCK1, active compounds read low",0.952
same,normalized growth,"S. cerevisiae deletion strains, locus YJL128C, strain PBS2, active compounds read low",0.954
same,normalized growth,"S. cerevisiae deletion strains, locus YJL157C, strain FAR1, active compounds read low",0.917
same,normalized growth,"S. cerevisiae deletion strains, locus YJR016C, strain ILV3, active compounds read low",0.946
same,normalized growth,"S. cerevisiae deletion strains, locus YJR066W, strain TOR1 (second series), active compounds read low",0.918
same,normalized growth,"S. cerevisiae deletion strains, locus YJR066W, strain TOR1, active compounds read low",0.978
same,normalized growth,"S. cerevisiae deletion strains, locus YKL048C, strain ELM1, active compounds read low",0.948
same,normalized growth,"S. cerevisiae deletion strains, locus YKL067W, strain YNK1, active compounds read low",0.93
same,normalized growth,"S. cerevisiae deletion strains, locus YKL101W, strain HSL1, active compounds read low",0.95
same,normalized growth,"S. cerevisiae deletion strains, locus YKL193C, strain SDS22, active compounds read low",0.957
same,normalized growth,"S. cerevisiae deletion strains, locus YKL203C, strain TOR2, active compounds read low",0.986
same,normalized growth,"S. cerevisiae deletion strains, locus YLR113W, strain HOG1, active compounds read low",0.857 (active)
same,normalized growth,"S. cerevisiae deletion strains, locus YLR133W, strain CKI1, active compounds read low",0.944
same,normalized growth,"S. cerevisiae deletion strains, locus YLR403W, strain SFP1, active compounds read low",0.934
same,normalized growth,"S. cerevisiae deletion strains, locus YML070W, strain DAK1, active compounds read low",0.901
same,normalized growth,"S. cerevisiae deletion strains, locus YMR001C, strain CDC5, active compounds read low",0.966
same,normalized growth,"S. cerevisiae deletion strains, locus YMR205C, strain PFK2 (second series), active compounds read low",0.941
same,normalized growth,"S. cerevisiae deletion strains, locus YMR277W, strain FCP1, active compounds read low",0.956
same,normalized growth,"S. cerevisiae deletion strains, locus YNL006W, strain LST8, active compounds read low",0.966
same,normalized growth,"S. cerevisiae deletion strains, locus YNL020C, strain ARK1, active compounds read low",0.947
same,normalized growth,"S. cerevisiae deletion strains, locus YNL161W, strain CBK1, active compounds read low",0.944
same,normalized growth,"S. cerevisiae deletion strains, locus YNL183C, strain NPR1, active compounds read low",0.959
same,normalized growth,"S. cerevisiae deletion strains, locus YNL207W, strain RIO2, active compounds read low",0.964
same,normalized growth,"S. cerevisiae deletion strains, locus YNL222W, strain SSU72, active compounds read low",0.95
same,normalized growth,"S. cerevisiae deletion strains, locus YNL307C, strain MCK1 (second series), active compounds read low",0.93
same,normalized growth,"S. cerevisiae deletion strains, locus YOL078W, strain AVO1, active compounds read low",0.958
same,normalized growth,"S. cerevisiae deletion strains, locus YOL136C, strain PFK27, active compounds read low",0.92
same,normalized growth,"S. cerevisiae deletion strains, locus YOR061W, strain CKA2, active compounds read low",0.964
same,normalized growth,"S. cerevisiae deletion strains, locus YOR119C, strain RIO1, active compounds read low",1.01
same,normalized growth,"S. cerevisiae deletion strains, locus YOR231W, strain MKK1, active compounds read low",0.921
same,normalized growth,"S. cerevisiae deletion strains, locus YOR329C, strain SCD5, active compounds read low",0.962
same,normalized growth,"S. cerevisiae deletion strains, locus YPL031C, strain PHO85, active compounds read low",0.948
same,normalized growth,"S. cerevisiae deletion strains, locus YPL153C, strain RAD53, active compounds read low",0.928
same,normalized growth,"S. cerevisiae deletion strains, locus YPL204W, strain HRR25, active compounds read low",0.937
same,normalized growth,"S. cerevisiae deletion strains, locus YPL209C, strain IPL1, active compounds read low",0.949
same,normalized growth,"S. cerevisiae deletion strains, locus YPL256C, strain CLN2, active compounds read low",0.876
same,normalized growth,"S. cerevisiae deletion strains, locus YPR025C, strain CCL1, active compounds read low",0.959
same,normalized growth,"S. cerevisiae deletion strains, locus YPR106W, strain ISR1, active compounds read low",0.949
same,normalized growth,"S. cerevisiae deletion strains, locus YPR111W, strain DBF20, active compounds read low",0.945
same,normalized growth,"S. cerevisiae deletion strains, strain NNK1, active compounds read low",0.956
same,normalized growth,"S. cerevisiae deletion strains, strain TSCII, active compounds read low",0.957
Cc1ccc(C(=O)NNC(=O)c2ccncc2)c(C)c1,normalized growth,[1],0.994
same,normalized growth,[2],0.993
same,normalized growth,"S. cerevisiae deletion strains, locus YCL061C, strain MRC1, active compounds read low",1.01
same,normalized growth,[3],1.02
same,normalized growth,[4],1
same,normalized growth,[5],0.925
same,normalized growth,[6],0.993
same,normalized growth,[7],1
same,normalized growth,"S. cerevisiae deletion strains, locus YGR229C, strain SMI1, active compounds read low",1.01
same,normalized growth,[8],1.01
same,normalized growth,[9],1
same,normalized growth,[10],1.01
same,normalized growth,[11],1.03
same,normalized growth,"S. cerevisiae deletion strains, locus YKL190W, strain CNB1, active compounds read low",1.01
same,normalized growth,[12],1.03
same,normalized growth,[13],0.994
same,normalized growth,[14],0.98
same,normalized growth,[15],1.02
same,normalized growth,[16],0.983
same,normalized growth,[17],0.988
same,normalized growth,[18],0.965
same,normalized growth,"S. cerevisiae deletion strains, locus YMR307W, strain GAS1, active compounds read low",1.01
same,normalized growth,[19],1.01
same,normalized growth,[20],1.03
same,normalized growth,[21],0.991
same,normalized growth,[22],1.01
same,normalized growth,[23],1.06
same,normalized growth,[24],0.934
same,normalized growth,[25],0.998
same,normalized growth,[26],1.08
same,normalized growth,"S. cerevisiae strains, strain wild type, active compounds read low",1.01
